HCV inh: blocks hepatitis C virus | Huh7.5.1 HCVcc-Cre infection, luciferase reporter, 44 h | Potency, µM (doses to about 41.8 µM), actives largely listed as inhibitors | hit rate 3.4% among 340,000; active = well fitted inhibition curve with a large enough effect; inconclusive = small, poorly fitted or top-dose-only effect, or another doubt; inactive = no such curve, though single readings can be large or run the other way
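After 44 h co-culture of compound, cells and HCVcc-Cre (~0.5 moi), substrate is added for 15 min at room temperature and luciferase measured over 15 sec. Cells were seeded at 1,000/well and pre-cultured 4 h.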
MARV entry inh: blocks Marburg virus binding to or entry into cells; Marburg virus pseudotyped entry inhibition, cell reporter; Potency, µM (series often up to 37.8 µM), actives largely listed as inhibitors; hit rate 1.8% among 300,000; AID 540276; calls by dose curve; tested in HEK293 cells
HCMV antiviral: human cytomegalovirus inhibition; HFF cells, HCMV-luciferase reporter, 72 h; stronger effect = lower value; AID 1259415; activity change, negative = inhibition, % at 57.5 µM; hit rate 4.5% among 410,000; in the data active = activity change below about -60%; inconclusive = no clear call, values can overlap the other calls; inactive = above about -39%
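HFF cells seeded 16 h at 37C, treated with compounds, infected with luciferase-reporter HCMV at MOI 1 PFU/cell; luciferase read at 72 h post infection, normalized to buffer-only and Salinomycin controls.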
FMDV inh: foot and mouth disease virus antiviral activity | Potency, µM (doses to about 57.9 µM), actives largely listed as inhibitors | hit rate 1.2% among 410,000 | AID 1159524 | FMDV antiviral cell-based qHTS; calls by dose curve; tested in HEK293T cells; also: read-out not given here; nearly all actives have a fitted effect of over 45% in size
Lassa entry inh: Lassa virus entry inhibition | Lassa virus pseudotype entry inhibition, cell reporter | Potency, µM (doses to about 37.9 µM), hits mostly inhibitors | AID 540256 | hit rate 1.2% among 300,000; calls by dose curve; tested in HEK293 cells; also: nearly all actives have a fitted effect of over 50% in size
Of the large screens only hits and unclear results are named; the others gave an inactive call. In the library only some 7.9% were active in any assay of this set; here they are far more common.

COc1cccc(-n2c(-c3ccco3)nc3c(cnn3-c3ccc(C)cc3)c2=O)c1	HCMV antiviral -76, FMDV inh inconclusive, Lassa entry inh inconclusive (no result: HCV inh)
O=C(Nc1cccnc1)c1ccc(F)cc1	none
O=C(Nc1cccnc1)c1c(F)cccc1F	HCMV antiviral -104
O=C(NC1CCc2ccccc21)c1cc(COc2ccc(F)cc2Cl)on1 (stereo not given)	none (no result: MARV entry inh, Lassa entry inh)
COc1ccc(-n2nc(C(=O)N3CCN(c4cccc(C)c4C)CC3)c3c4ccccc4n(C)c3c2=O)cc1Cl	none (no result: HCV inh)
Cc1ccc(CNS(=O)(=O)c2c(C)nc3sc(C)cn3c2=O)cc1	none (no result: HCV inh, MARV entry inh)
COc1cc(CN2CCC(C(=O)N3CCN(c4ccccc4F)CC3)CC2)ccc1O	HCV inh 22.4µM, MARV entry inh inconclusive
CC(C)c1c(C(=O)NCCN2CCOCC2)cnn1-c1nccc(-c2ccco2)n1	none (no result: HCV inh, MARV entry inh, HCMV antiviral, Lassa entry inh)
NC(=O)c1cc(N2CC2)c([N+](=O)[O-])cc1[N+](=O)[O-]	MARV entry inh inconclusive, FMDV inh 1.3µM
COc1ccc(CCNC(=O)c2cnc3sc(N4CCC(C)CC4)nn3c2=O)cc1OC	FMDV inh inconclusive (no result: HCV inh, MARV entry inh)
COc1cccc(N2CCN(C(=O)C3CCN(S(=O)(=O)c4cn(C)cn4)CC3)CC2)c1	none (no result: HCV inh, MARV entry inh)
O=C(c1cccc(C(F)(F)F)c1)C1CCCN(Cc2ccccc2O)C1 (stereo not given)	none
COc1cc(C(=O)Nc2ccc3c(c2)ncn3C(C)(C)C)cc(OC)c1OC	HCV inh 12.6µM (no result: MARV entry inh, Lassa entry inh)
COc1ccc(C(=O)Nc2ccc(C)cn2)c(OC)c1	HCV inh 10µM, MARV entry inh 1.03µM, HCMV antiviral -76.4, FMDV inh 1.78µM, Lassa entry inh 0.651µM
COc1ccc(-c2noc(N3CCC(C(=O)N4CCN(c5ccccc5F)CC4)CC3)n2)cc1	FMDV inh 11.2µM (no result: HCV inh, MARV entry inh)
COc1cc(NC(=O)CCS(=O)(=O)c2nc(-c3cccs3)cc(C(F)(F)F)n2)cc(OC)c1OC	MARV entry inh inconclusive, HCMV antiviral -98, FMDV inh 25µM, Lassa entry inh inconclusive (no result: HCV inh)
Cc1cc(NC(=O)CSc2nc(-c3ccco3)cc(C(F)(F)F)n2)n(-c2ccccc2)n1	HCV inh 32µM, MARV entry inh inconclusive, Lassa entry inh inconclusive
COc1ccc(CCN2C(=S)NC3CC2(C)Oc2ccc([N+](=O)[O-])cc23)cc1OC (stereo not given)	HCV inh 4.47µM, MARV entry inh inconclusive, FMDV inh 25.1µM, Lassa entry inh inconclusive
CCOc1ccc(NC(=O)c2cc(F)c(F)cc2Cl)cc1OCC	MARV entry inh inconclusive, HCMV antiviral -98
CC(=O)Nc1ccccc1-c1nc(CNC(=O)c2ccc(-n3cccn3)cc2)c(C)o1	none (no result: HCV inh, MARV entry inh, HCMV antiviral, Lassa entry inh)
NC(=O)c1ccc(NC(=O)c2ccc(CN3CCOCC3)cc2)cc1	none
COCC(=O)Nc1cc(C(=O)N2CC3(C)CC2CC(C)(C)C3)c2c(c1)nc(-c1ccncc1)n2C (stereo not given)	none (no result: HCV inh, MARV entry inh, HCMV antiviral, Lassa entry inh)
CCSC1(SCC)N=C(N)C2(C#N)C(c3ccc(OC)c(OC)c3OC)C12C#N (stereo not given)	HCV inh 8.91µM, MARV entry inh inconclusive, FMDV inh 25.1µM, Lassa entry inh inconclusive
COc1cc(NC(=O)CSc2nc(-c3cccs3)cc(C(F)(F)F)n2)cc(OC)c1OC	MARV entry inh inconclusive, FMDV inh inconclusive (no result: HCV inh)
COc1cc2c(cc1OC)C(C)N(C(=O)c1ccc(Cl)c(S(=O)(=O)N3CCCCC3)c1)CC2 (stereo not given)	HCV inh 8.9µM, HCMV antiviral -64 (no result: MARV entry inh, Lassa entry inh)
COc1ccc(OC)c(/C(C)=N/Nc2ccc(C(=O)O)cc2)c1	HCMV antiviral -96.2
CCN1C(=O)[C@@H]2[C@@H](c3ccc(SC4CCCCC4)cc3)N3CCC[C@@]3(C(=O)OC)[C@@H]2C1=O	none (no result: MARV entry inh, Lassa entry inh)
Cc1cccc(-n2c(-c3ccco3)nc3ccccc3c2=O)c1C	MARV entry inh inconclusive, HCMV antiviral -76
O=C(Nc1ccc(Br)cc1F)c1cc(S(=O)(=O)NC2CCCC2)ccc1F	none (no result: HCV inh, MARV entry inh)
CSc1nc(N)nc(SCC(=O)C23CC4CC(CC(C4)C2)C3)c1C#N	HCV inh 10µM, MARV entry inh 20.6µM, FMDV inh inconclusive
O=C(Nc1ccc2ccccc2c1)c1ccccc1O	HCV inh inconclusive, MARV entry inh 2.5µM, HCMV antiviral -99, Lassa entry inh inconclusive

Source: PubChem (National Center for Advancing Translational Sciences (NCATS))
